# Assay outcomes: PubChem, National Center for Advancing Translational Sciences (NCATS)
# TDP1 cell CPT: growth inhibition of DT40 Tdp1-/-;hTDP1 cells with camptothecin (screen for TDP1 inhibitors); Potency, µM (top dose mostly 46.2 µM), actives largely listed as inhibitors; 420,000 tested, 12% active; AID 686979; chicken DT40 Tdp1-/-;hTDP1 cells + 20 nM CPT, ATP luminescence, 48 h; note: nearly all actives have a fitted effect of over 55% in size
#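 Chicken DT40 Tdp1-/- cells complemented with human TDP1, 400 cells/well, exposed to compounds plus 20 nM camptothecin for at least 48 h at 37 C; viability read as ATP content by CellTiter-Glo luminescence.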
# IL1B secr inh: inhibitors of inflammasome signaling (IL-1 beta secretion); THP-1 LPS/ATP IL-1B secretion, AlphaLISA, 16 h; active compounds read low; activity change, % at 57.5 µM; 360,000 tested, 4.7% active; AID 743279; in the data active = activity change below about -50%; inconclusive = mostly about -30% to -49%
#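 Secreted IL-1B measured by AlphaLISA bead assay after 16 h compound exposure of THP-1 cells; compounds (final up to 57.5 uM) added 1 h before LPS (250 ng/mL) and ATP (1.25 mM) stimulation; lower signal means less secretion.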
# HT1080NT lethal: kills 2HG-producing HT-1080-NT fibrosarcoma cells; HT-1080-NT fibrosarcoma viability, CellTiter-Glo ATP luminescence, 48 h; Potency, µM (series often up to 46.1 µM), hits mostly cytotoxic; 360,000 tested, 1.6% active; AID 686970;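 note: NT is the 2HG producing partner of a matched IDH1 knockdown line; nearly all actives have a fitted effect of over 55% in size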
#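 Read-out is CellTiter-Glo luminescence after 10 minutes at room temperature, following 48 hours' compound treatment of HT-1080-NT cells (750 cells/well, RPMI, 5% FBS, 37 degrees C).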
# 12-LOX inh: blocks human arachidonate 12S-lipoxygenase. Potency, µM (titrated, usually from 108 µM), actives largely listed as inhibitors. purified 12hLO, xylenol orange hydroperoxide absorbance. 580,000 tested, 1.1% active. P18054. AID 1671190
# Target sequence (P18054 whole entry, looked up): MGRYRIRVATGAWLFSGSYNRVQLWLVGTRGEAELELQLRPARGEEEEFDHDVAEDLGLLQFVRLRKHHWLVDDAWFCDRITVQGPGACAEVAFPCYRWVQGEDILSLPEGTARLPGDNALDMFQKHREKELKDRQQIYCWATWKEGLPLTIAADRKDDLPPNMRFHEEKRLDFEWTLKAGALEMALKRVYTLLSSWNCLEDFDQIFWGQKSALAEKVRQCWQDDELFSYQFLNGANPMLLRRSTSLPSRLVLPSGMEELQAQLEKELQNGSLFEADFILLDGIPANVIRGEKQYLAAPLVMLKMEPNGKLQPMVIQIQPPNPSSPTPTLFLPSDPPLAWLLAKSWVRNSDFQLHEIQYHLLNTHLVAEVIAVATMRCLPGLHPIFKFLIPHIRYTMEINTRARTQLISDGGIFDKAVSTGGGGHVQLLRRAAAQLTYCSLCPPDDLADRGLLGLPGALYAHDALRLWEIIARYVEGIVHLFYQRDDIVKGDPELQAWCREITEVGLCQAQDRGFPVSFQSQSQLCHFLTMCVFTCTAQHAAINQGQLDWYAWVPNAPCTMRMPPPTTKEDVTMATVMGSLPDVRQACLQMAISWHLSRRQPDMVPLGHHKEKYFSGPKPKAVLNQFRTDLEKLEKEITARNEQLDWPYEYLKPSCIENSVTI
#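 Purified human 12hLO (150 nM final) in 25 mM Hepes, 0.01% Triton X-100, pH 7.0 was preincubated 15 min at room temperature with compound. Then 40 uM arachidonic acid was added, 30 min. Hydroperoxide was read by Fe-XO absorbance ratio 573/405 nm.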
# HT1080 IDH1KD tx: HT-1080 IDH1 knockdown cell toxicity (counter line); HT-1080 IDH1 knockdown viability, ATP luminescence, 48 h; Potency, µM (doses to about 46.1 µM), usual class: cytotoxic; 360,000 tested, 2% active; AID 686971
#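 Viability of IDH1-knockdown HT-1080 fibrosarcoma cells was assessed by CellTiter-Glo after 48 h at 37 °C with titrated compound; concentration-effect curves were classified by fit quality and response size.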
# DT40 TDP1 no CPT: qHTS for Inhibitors of human tyrosyl-DNA phosphodiesterase 1 (TDP1): qHTS in cells in absence of CPT; AID 686978, 2013; DT40 Tdp1-/- hTDP1 cells, no CPT, ATP luminescence, 48 h; Potency, µM (doses to about 46.2 µM), usual class: inhibitors; 420,000 tested, 15% active; note: nearly all actives have a fitted effect of over 55% in size
#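 Cells were dispensed at 400 per well, compounds added by pin tool, plates incubated ≥48 hr at 37 °C, then CellTiter-Glo added for 30 min at room temperature before luminescence reading. Line: DT40 Tdp1-/- complemented with hTDP1; camptothecin omitted.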
# Hits are given with their value; i = inactive; ? = inconclusive; nt = not tested or not shown; [ ] = remark or other dose. The entries come from a sample that favours hits as a whole. Unless noted, calls come from the whole dose curve; as a rule, active = well fitted curve in the direction sought with a large enough effect; inconclusive = small, poorly fitted or top-dose-only effect, or another doubt; inactive = no such curve, though single readings can be large; an effect the other way counts as inactive or inconclusive.
SMILES,TDP1 cell CPT,IL1B secr inh,HT1080NT lethal,12-LOX inh,HT1080 IDH1KD tx,DT40 TDP1 no CPT
Cc1cccc(-c2ccc(CN)cc2)c1,nt,nt,nt,i,nt,nt
O=C(Nc1cccc(Cl)c1)C1C2CCC3C(CCC21)C3(Cl)Cl (centres undefined),?,-72,?,i,?,16µM
COc1ccc(-c2nc3c(C)cc(Br)cn3c2CC2CCCCC2)cc1OC,?,i,?,7.1µM,?,?
Cc1noc([C@H]2CCN(C(=O)Cc3c[nH]c4ccccc34)C[C@H]2NC(=O)C2CC2)n1,nt,nt,nt,i,nt,nt
CCCCCOc1ccccc1CN1C(=O)C(=O)c2cc(C)ccc21,13µM,nt,nt,i,nt,5.2µM
Cc1ccnc(NC(=O)c2cccc(NC(=O)c3ccc(Cl)cc3)c2)c1,?,i,i,i,i,20.6µM
Cc1ccccc1Oc1ccc2c(c1)[C@@H]1C[C@H]3[C@@H](C(=O)N1CC2)[C@H](C)ON3C,16µM,i,i,?,i,23µM
COc1cc(CNc2nc(C)c(-c3ccn(CC4CCCN(C)C4)n3)s2)ccc1F (centres undefined),i[9.04 µM],nt,nt,?,nt,23µM
Nc1nc2ccccc2n1Cc1ccc(Cl)c(Cl)c1,?,-92,?,i,?,?
O=C(c1cc(S(=O)(=O)N2CCC3(CC2)OCCO3)ccc1F)N1CCCCC1,i,-60,i,i,i,i
CCCCN(C)CCNC(=O)CCn1nc(-c2ccc(C)cc2)ccc1=O,20.6µM,i,i,i,i,i
Cc1cc(N2CCCCC2)nc2ccc(NC(=O)c3cccc(F)c3)cc12,7.31µM,nt,nt,i,nt,7.31µM
CC(C)CCN1C(=O)c2ccc(-c3nc4ccccc4o3)cc2C1=O,nt,nt,nt,i,nt,nt
CC1=C(C#N)C(c2cc(Cl)ccc2OC(F)F)C(C#N)=C(C)N1,nt,nt,nt,i,nt,nt
COc1ccc(/C=C(\C#N)C(=O)C(C)(C)C)cc1Br,nt,nt,nt,i,nt,nt
Cc1nnc2n1N=CC=C(c1ccccc1)S2,8.2µM,-91.4,i,i,i,5.17µM
C[C@H](CO)N1C[C@H](C)[C@@H](CN(C)Cc2ccncc2)Oc2c(NC(=O)CCCCCC(=O)Nc3ccccc3N)cccc2C1=O,?,i,i,i,i,23.1µM
COC(=O)C1=C(C)N(c2ccccc2)C(=O)CC1C(=O)Nc1cc(OC)c(OC)c(OC)c1 (centres undefined),nt,nt,nt,i,nt,nt
Cc1cccc(NC(=O)c2cc(C3CC3)nc3ccccc23)c1C,nt,nt,nt,i,nt,nt
COc1cccc(/C=N/NC(=O)CNC(=O)COc2cccc(C)c2)c1O,7.3µM,i,?,i,23µM,18µM
CCOC(=O)/C(Sc1nc(-c2ccccc2)cc(-c2ccccc2)c1C#N)=C(\C)O,i,i,i,i,i,29.1µM
Cc1cccc(N2CCN(C(=S)c3ccc([N+](=O)[O-])cc3)CC2)c1,?,i,i,i,i,?
O=C(Cn1cc(S(=O)(=O)N2CCCC2)ccc1=O)c1c[nH]c2ccccc12,nt,nt,nt,i,nt,nt
Cc1ccc(S(=O)(=O)N(C)C)cc1NC(=O)C(C)NC(C)c1cccs1 (centres undefined),?,i,i,i,i,i
COc1ccc(NC(=S)NC(NC(=O)/C=C/c2ccccc2)C(Cl)(Cl)Cl)cc1 (centres undefined),?,i,?,i,?,18µM
SMILES,TDP1 cell CPT,IL1B secr inh,HT1080NT lethal,12-LOX inh,HT1080 IDH1KD tx,DT40 TDP1 no CPT
CCc1ccc(NC(=O)N(Cc2c[nH]c3ccccc23)C2CCCCCC2)cc1,21µM,nt,nt,i,nt,7.3µM
COCCn1c(-n2nc(C)c(C)c2C)nc2c1c(=O)n(CC(=O)C(C)(C)C)c(=O)n2C,nt,nt,nt,i,nt,nt
CCc1ccc(OCC(=O)NC(=S)Nc2ccc(S(=O)(=O)NC3CCCCC3)cc2)cc1,?,i,i,?,i,?
C[S+](=O)([O-])N1Cc2ccccc2CC12CN(C(=O)c1ccccc1F)C2,nt,nt,nt,i,nt,nt
OC1CCCN(Cc2ccc3ccc4cccc5ccc2c3c45)C1 (centres undefined),?,-69,?,?,?,21µM
COc1cc(Cl)c(C)cc1NC(=O)c1ccccc1NC(=O)CN1CCOCC1,2.6µM,i,i,i,i,4.6µM
COC(=O)[C@@]12C[C@@H](CC(=O)NCCC(C)C)C(=O)N(Cc3ccco3)C1=CCC(C)(C)C2,?,i,i,i,i,?
COc1ccc(C(=O)N(c2ccccn2)C2CCCCC2)c(OC)c1,i,i,i,i,i,i
CN1CCc2c(sc3c2C(=O)NC(c2ccccc2)N3)C1 (centres undefined),?,i,i,i,i,23.1µM
O=C(Nc1ccc(Br)cc1)Nc1nc2c(s1)CCCCCC2,14.6µM,nt,nt,i,nt,18.4µM
COc1ccc(NC(=S)Nc2ccccc2C(F)(F)F)cc1,i,i,i,i,i,i
O=C(CCl)Nc1ncc(S(=O)(=O)c2ccc([N+](=O)[O-])cc2)s1,29µM,?,?,?,i,16µM
Cc1ccc(NC(=O)c2ccc3ccccc3n2)cc1C,nt,nt,nt,i,nt,nt
O=C(O)c1ccccc1C(=O)Nc1cccc([N+](=O)[O-])c1,i,i,i,i,i,i
CCOc1ccc(NC(=O)c2cc(=O)c3ccc(C)c(C)c3o2)cc1,?,nt,nt,?,nt,9.2µM
Cc1ccc(N2CC(c3nnc(NC(=O)c4ccc(NC(=O)C(C)C)cc4)s3)CC2=O)cc1Cl (centres undefined),nt,nt,nt,i,nt,nt
OC(CON=C1c2ccccc2-c2ccccc21)CN1CCNCC1 (centres undefined),12µM,-88,21µM,i,23µM,7.3µM
CCCCCOc1ccc(/C=C/c2c([N+](=O)[O-])c(=O)n(C)c(=O)n2C)cc1,18µM,-86,i,i,i,21µM
O=C(Cn1cc(SCc2ccc(Br)cc2)c2ccccc21)N1CCCCC1,?,nt,nt,?,nt,16µM
COc1cc(-c2nc3cc(NC(=O)c4ccccc4)ccc3o2)cc(OC)c1OC,nt,nt,nt,i,nt,nt
CC(=O)N1CCC2(CC1)CN(C(=O)CCC(=O)O)Cc1ccccc1O2,nt,nt,nt,i[6.33 µM],nt,nt
COc1ccccc1NS(=O)(=O)c1cccc(C(=O)N/N=C/c2ccc3c(c2)OCCO3)c1,i,i,i,i,i,i
COC(=O)c1cc(-c2c(C)oc3cc(OC)ccc3c2=O)c(C)o1,12µM,i,i,i,i,18µM
COC(=O)c1ccccc1NC(=O)CN1CCN(C23CC4CC(CC(C4)C2)C3)CC1,29µM,i,i,i,i,?
FC(F)Oc1ccc(NC(=S)NC2CCCCCCC2)cc1,?,-91,?,?,?,?
SMILES,TDP1 cell CPT,IL1B secr inh,HT1080NT lethal,12-LOX inh,HT1080 IDH1KD tx,DT40 TDP1 no CPT
CCOc1ccc(/C=C2\SC(=S)NC2=O)cc1OC,?,i,i,i,i,?
CCOC(=O)[C@]12CCC=C1N(CCC1=CCCCC1)C(=O)[C@H](CC(=O)N1CCC(c3ccccc3)CC1)C2,?,i,?,?,?,18µM
O=C(COC(=O)c1ccccc1C(=O)c1ccc(-c2ccccc2)cc1)c1ccccc1,nt,nt,nt,i,nt,nt
Cc1ccc([C@@H]2[C@@H]3C(=O)N(c4ccccc4)C(=O)[C@@H]3[C@]3(C)C(=O)N(Cc4ccc(-c5ccccc5)cc4)CC(=O)N23)o1,18µM,i,i,?,i,?
Nc1nc(CN2CCN(C(=O)c3cccc(F)c3)CC2)nc2ccccc12,nt,nt,nt,i,nt,nt
O=C(C[C@@H]1C[C@H]2O[C@H](CNC3CCOCC3)[C@@H](O)[C@H]2O1)N1CCOCC1,nt,nt,nt,i,nt,nt
O=C1CSC(c2cn(-c3ccccc3)nc2-c2cc3ccccc3o2)N1Cc1ccccc1 (centres undefined),?,i,i,i,i,?
